Experimental data from the supplement of paper PMC7411054.

Legend:
Settings in all cases: treatment time: 24 h
[1] = system: A549-ACTB-RAB5A; assay: lowest phenotypically active concentration; higher = less potent
How it was run: (§1)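 Two criteria together defined phenotypic activity: deviation and reproducibility. Deviation meant ≥3 of 4 wells beyond the 95th percentile of Euclidean distances in solvent control wells, and reproducibility meant a median replicate Pearson correlation above the 95th percentile of non-replicates. Wells had been treated for 24 h at 0.3, 1, 3 or 9 µM in fifteen gene-edited A549, HepG2 and WPMY1 reporter lines before live imaging.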

[2] = system: A549-GM130-SQSTM1; assay: as above
How it was run: as §1

[3] = system: A549-TUBA1B-RELA; assay: as above
How it was run: as §1

[4] = system: WPMY1-ACTB-RAB5A; assay: as above
How it was run: as §1

[5] = system: WPMY1-CANX-COX4; assay: as above
How it was run: as §1

[6] = system: A549-ACTB-RAB5A; assay: phenotypically active (imaging signature differs from DMSO and reproducible) at any of 0.3-9 uM (binary (1 = active, 0 = inactive)); higher = active
How it was run: as §1

[7] = system: A549-CANX-COX4; assay: as above
How it was run: as §1

[8] = system: A549-GM130-SQSTM1; assay: as above
How it was run: as §1

[9] = system: A549-TP53BP1-CLTA; assay: as above
How it was run: as §1

[10] = system: A549-TUBA1B-RELA; assay: as above
How it was run: as §1

[11] = system: HepG2-ACTB-RAB5A; assay: as above
How it was run: as §1

[12] = system: HepG2-CANX-COX4; assay: as above
How it was run: as §1

[13] = system: HepG2-GM130-SQSTM1; assay: as above
How it was run: as §1

[14] = system: HepG2-TP53BP1-CLTA; assay: as above
How it was run: as §1

[15] = system: HepG2-TUBA1B-RELA; assay: as above
How it was run: as §1

[16] = system: WPMY1-ACTB-RAB5A; assay: as above
How it was run: as §1

[17] = system: WPMY1-CANX-COX4; assay: as above
How it was run: as §1

[18] = system: WPMY1-GM130-SQSTM1; assay: as above
How it was run: as §1

[19] = system: WPMY1-TP53BP1-CLTA; assay: as above
How it was run: as §1

[20] = system: WPMY1-TUBA1B-RELA; assay: as above
How it was run: as §1

Cc1noc(C)c1-c1ccc2c(c1)nc(CCc1ccc(OCCCN(C)C)cc1)n2CCN1CCOCC1
active: phenotypically active [6] 1 | phenotypically active [8] 1 | phenotypically active [9] 1 | phenotypically active [10] 1 | phenotypically active [11] 1 | phenotypically active [12] 1 | phenotypically active [13] 1 | phenotypically active [14] 1 | phenotypically active [15] 1 | phenotypically active [16] 1 | phenotypically active [17] 1 | phenotypically active [18] 1 | phenotypically active [19] 1 | phenotypically active [20] 1
9 µM: lowest phenotypically active concentration [1] | lowest phenotypically active concentration [4] | lowest phenotypically active concentration [5]
inactive: phenotypically active [7] 0
3 µM: lowest phenotypically active concentration [2] | lowest phenotypically active concentration [3]

O=C(O)[C@@H]1[C@H]2C[C@H]3c4[nH]c5ccccc5c4CCN3C[C@@H]2CC[C@@H]1O [Yohimbinic acid monohydrate]
active: phenotypically active [6] 1 | phenotypically active [8] 1 | phenotypically active [9] 1 | phenotypically active [10] 1 | phenotypically active [16] 1 | phenotypically active [17] 1 | phenotypically active [18] 1 | phenotypically active [19] 1 | phenotypically active [20] 1
3 µM: lowest phenotypically active concentration [2]
inactive: phenotypically active [7] 0 | phenotypically active [11] 0 | phenotypically active [12] 0 | phenotypically active [13] 0 | phenotypically active [14] 0 | phenotypically active [15] 0
9 µM: lowest phenotypically active concentration [1] | lowest phenotypically active concentration [3] | lowest phenotypically active concentration [4] | lowest phenotypically active concentration [5]

Cn1cc(C2=C(c3ccc(Cl)cc3Cl)C(=O)NC2=O)c2ccccc21
1 µM: lowest phenotypically active concentration [1] | lowest phenotypically active concentration [3] | lowest phenotypically active concentration [5]
≤ 0.3 µM: lowest phenotypically active concentration [2]
active: phenotypically active [6] 1 | phenotypically active [8] 1 | phenotypically active [9] 1 | phenotypically active [10] 1 | phenotypically active [13] 1 | phenotypically active [14] 1 | phenotypically active [17] 1 | phenotypically active [18] 1 | phenotypically active [19] 1
inactive: phenotypically active [7] 0 | phenotypically active [11] 0 | phenotypically active [12] 0 | phenotypically active [15] 0 | phenotypically active [16] 0 | phenotypically active [20] 0

COc1ccccc1OCCNCC(O)COc1cccc2[nH]c3ccccc3c12 (centres undefined) [Carvedilol]
active: phenotypically active [6] 1 | phenotypically active [8] 1 | phenotypically active [9] 1 | phenotypically active [10] 1 | phenotypically active [11] 1 | phenotypically active [12] 1 | phenotypically active [13] 1 | phenotypically active [14] 1 | phenotypically active [15] 1 | phenotypically active [16] 1 | phenotypically active [17] 1 | phenotypically active [18] 1 | phenotypically active [19] 1 | phenotypically active [20] 1
9 µM: lowest phenotypically active concentration [1] | lowest phenotypically active concentration [2] | lowest phenotypically active concentration [3] | lowest phenotypically active concentration [4] | lowest phenotypically active concentration [5]
inactive: phenotypically active [7] 0

O=S(=O)(c1cccc2cnccc12)N1CCCNCC1 [fasudil]
active: phenotypically active [6] 1 | phenotypically active [8] 1 | phenotypically active [9] 1 | phenotypically active [10] 1 | phenotypically active [11] 1 | phenotypically active [12] 1 | phenotypically active [13] 1 | phenotypically active [14] 1 | phenotypically active [15] 1 | phenotypically active [16] 1 | phenotypically active [17] 1 | phenotypically active [18] 1 | phenotypically active [20] 1
9 µM: lowest phenotypically active concentration [2]
3 µM: lowest phenotypically active concentration [1] | lowest phenotypically active concentration [3] | lowest phenotypically active concentration [4] | lowest phenotypically active concentration [5]
inactive: phenotypically active [7] 0 | phenotypically active [19] 0
